Assay outcomes from PubChem BioAssay.
LGR2 inh: Drosophila LGR2 receptor signaling inhibition; HEK293 LGR2, CRE-luciferase, bursicon-stimulated, 4 h; inhibition, % at 9.99 µM; 0.35% of 380,000 active;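 active = drop in luminescence signal, shown as inhibition above about 50% in the replicate tests, limit read from the data, passing the limit was not always enough; inconclusive = probably only some replicates passing the limit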;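 note: agonist challenge used bursicon conditioned medium at about half maximal strength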
LMP1 NFkB inh: Epstein-Barr LMP1 NF-kappaB reporter inhibition | LMP1-induced NF-kappaB luciferase reporter cells, luminescence | AID 504558 | inhibition, % at 12.5 µM | 0.69% of 350,000 active; in the data active = inhibition above about 41%; inconclusive = no clear call, values can overlap the other calls;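 note: 0% = neutral control wells and 100% = reference inhibitor control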
Shn3 inh set2: inhibitors of Schnurri-3 3'UTR reporter in osteoblasts. 0.52% of 360,000 active. inhibition, % at 12.5 µM. Clone20 osteoblast Shn3 3'UTR firefly luciferase, 24 h. AID 588674;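 active = mean inhibition of at least 75% with every replicate also reaching 75%; inconclusive = mean inhibition at least 75% but some replicate below; inactive = mean inhibition below 75%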;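 note: 0% = median of neutral control wells and 100% = pilot-screen positive control compound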
EWS-Fli inh: blocks EWS/Fli oncoprotein-driven transcription | inhibition, % at 12.6 µM | A673 NR0B1-luciferase reporter, viability-normalised | 0.67% of 350,000 active | AID 651661;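 active = mean inhibition of at least 50% after viability correction, with every replicate also passing that limit; inconclusive = mean reaches 50% but only one of two replicates passes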;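 note: firefly luciferase signal divided by Alamar Blue viability fluorescence both relative to DMSO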
TRPM1 prom inh: reduces MITF-dependent TRPM1 promoter luciferase signal; SK-MEL-5 TRPM1 promoter luciferase, 24 h; inhibition, % at 12.5 µM; 0.83% of 330,000 active; AID 488899;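 active = mean inhibition across replicates of 60% or more, whatever share of single replicates reaches that level; inconclusive = some that reach 60%, reason not given; inactive = mean inhibition across replicates below 60%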
PAX8 inh HTS: PAX8 transcriptional activity inhibition; AID 652154; RMG-I TPO-luciferase reporter, SteadyGlo, 24 h; 1.2% of 360,000 active; inhibition, % at 12.6 µM;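 active = mean replicate inhibition at least 60% with every replicate also reaching 60%; inconclusive = only one of the two criteria is met; inactive = mean below 60% and not all replicates reaching 60%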;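 note: luciferase light reporting Pax8 driven TPO promoter activity; plate controls were median of neutral control wells for no effect and mitoxantrone controls for full effect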
* = called active by the depositor; ? = inconclusive; / = not tested or not shown; ! = a repeat was not active. Compounds with a hit are over-represented: about 2.2% of the library has one in this group of screens.

SMILES | LGR2 inh | LMP1 NFkB inh | Shn3 inh set2 | EWS-Fli inh | TRPM1 prom inh | PAX8 inh HTS
N#CC1=C(c2ccccc2)/C(=C/c2ccccc2)OC1=O | -11.8 | 12.6 | 95.2* | / | 92.2* | /
CCCN1C[C@H](C)[C@H](OC)CN(C)C(=O)c2ccc(NS(=O)(=O)c3ccccc3)cc2OC[C@@H]1C | -14.1 | / | / | 5.1 | / | /
COc1ccc(-c2cnc3c(c2)C(=O)N([C@@H](C)CO)C[C@H](C)[C@@H](CN(C)Cc2ccccc2)O3)cc1 | 5.7 | / | / | 10.0 | / | /
O=C(/C(=C/c1ccc(Cl)cc1)c1nc2ccccc2[nH]1)c1ccccc1 | / | 85.5* | ? | / | 83.7* | /
O=C1CC(C(=O)Nc2ccccc2)C2(CCCCC2)O1 (stereo unspecified) | / | 65.3* | -8.1 | / | 7.0 | /
C[C@@H]1CCCCO[C@@H](CN(C)C)[C@H](C)CN([C@H](C)CO)C(=O)c2cc(NS(=O)(=O)c3ccc(Cl)cc3)ccc2O1 | -13.5 | / | / | 28.7 | / | -5.6
Nc1cc(N)c(OCC(F)(F)F)cc1OCC(F)(F)F | / | -6.6 | 5.3 | / | 64.8* | /
CC(C1CC1)N(Cc1ccccc1)C(=S)Nc1ccccc1 (stereo unspecified) | -7.6 | 2.0 | 3.0 | 8.7 | 5.7 | -5.7
Cc1nc(SCCC(=O)O)c2cc(-c3ccccc3)sc2n1 | 22.9 | 36.8 | -3.1 | 62.9* | 51.5 | -4.2
Clc1cccc2c1Sc1ccccc1CC2N1CCNCC1 (stereo unspecified) | 1.6 | -10.5 | 50.7 | / | 29.1 | 30.2
Oc1ccc(C[C@H]2CNC(=S)N2CC2CCCN2C[C@H](Cc2ccccc2)N2C[C@H](Cc3ccc(O)cc3)N(CC3CCCCC3)C2=S)cc1 (stereo partly specified) | -25.5 | / | 7.7 | 20.6 | / | 77.0*
COc1cccc(NC(=O)C[C@@H]2CC[C@H]3[C@H](COc4ccc(NC(=O)C5CCOCC5)cc4C(=O)N3C)O2)c1 | -10.6 | / | / | -1.0 | / | -5.2
CC1=NOC(=O)/C1=C\c1ccc(-c2ccccc2Br)o1 | / | 5.1 | 90.5* | ? | 89.2* | ?
CCCOC(c1ccccc1)(c1ccc(C(F)(F)F)cc1)C(Oc1nc(C)cc(C)n1)C(=O)O (stereo unspecified) | -1.5 | 42.8* | 25.9 | 3.1 | -1.2 | 50.7
COCC(=O)N(C)C[C@@H]1Oc2cc(-c3ccccc3)ccc2S(=O)(=O)N([C@H](C)CO)C[C@H]1C | 1.4 | / | / | -12.7 | / | /
O=S(=O)(/C(=C\c1ccc(C(F)(F)F)cc1)c1nc2ccccc2[nH]1)c1ccccc1 | / | 0.8 | 92.8* | / | 97.1* | /
C[C@@H]1CN([C@H](C)CO)C(=O)c2cc(NS(=O)(=O)c3ccc(Cl)cc3)ccc2O[C@@H](C)CCCCO[C@H]1CN(C)S(=O)(=O)c1ccc(Cl)cc1 | 12.6 | / | / | 14.5 | / | 94.7*
COc1ccc(CN(C)C[C@@H]2OCCCC[C@@H](C)Oc3ccc(NC(=O)Nc4ccc(C(F)(F)F)cc4)cc3C(=O)N([C@@H](C)CO)C[C@H]2C)cc1 | / | / | / | 71.4* | / | 98.1*
COc1cccc(NC(=O)C[C@H]2CC[C@@H]3[C@H](COc4ccc(NS(=O)(=O)c5cccc(F)c5)cc4C(=O)N3C)O2)c1 | 5.2 | / | / | 2.2 | / | 22.9
CC(C)(C)CC(C)(C)c1ccc(OCCOCC[N+](C)(C)Cc2ccccc2)cc1 | 36.4 | 6.6 | 87.7* | 25.0 | 78.5* | 77.9*
COc1ccc(-c2cc(=O)c3ccc(O)cc3o2)cc1 | -18.3 | 1.4 | -79.9 | -69.1 | -81.6 | /
CC(C)Nc1ncnc2c1ncn2[C@H]1CN(Cc2ccco2)C[C@@H](CO)O1 | 10.5 | / | 0.5 | -1.6 | / | -15.2
Cc1cc(O)c(Sc2ncn[nH]2)cc1NS(=O)(=O)c1ccc(Cl)cc1 | -8.8 | 5.7 | -5.9 | 2.9 | -2.1 | 6.7
C[C@@H]1CN([C@@H](C)CO)C(=O)c2cccc(NC(=O)Nc3ccc4c(c3)OCO4)c2O[C@@H]1CN(C)S(=O)(=O)c1ccc(Cl)cc1 | -10.1 | / | / | -2.7 | / | /
CC(C)CC#Cc1ccc2c(c1)O[C@@H](CN(C)C(=O)C1CCCCC1)[C@H](C)CN([C@H](C)CO)S2(=O)=O | 32.9 | / | / | 15.4 | / | /
C[C@@H]1CCCCO[C@@H](CN(C)C(=O)NC2CCCCC2)[C@H](C)CN([C@@H](C)CO)C(=O)c2cc(NC(=O)Nc3ccc(C(F)(F)F)cc3)ccc2O1 | 0.7 | / | / | 8.5 | / | 76.4*
CCC(=O)Nc1ccc2c(c1)OC[C@H](C)N(C(=O)c1cnccn1)C[C@@H](C)[C@H](OC)CN(C)C2=O | -4.5 | / | / | 2.7 | / | -0.2
C[C@@H]1CN([C@H](C)CO)C(=O)c2c(c3ccccc3n2C)-c2ccccc2CO[C@H]1CN(C)C(=O)Nc1cccc(C(F)(F)F)c1 | 28.8 | / | / | 8.3 | / | 78.9*
CN(C)S(=O)(=O)c1cccc(N=c2scc(-c3ccc4c(c3)NC(=O)CO4)n2CC2CCCO2)c1 (stereo unspecified) | / | -4.5 | 86.3* | / | 1.3 | /
COc1cc(CN2C[C@@H]3N[C@H](C2)C3c2ccc(-c3ccccc3C)cc2)cc(OC)c1 (stereo partly specified) | 10.4 | / | / | 4.1 | / | 72.8*!
